This excerpt belongs to a sample that is enriched for the strongest signals.
What was measured:
Experiment in all cases: glycan array binding signal (z-score within array); higher = stronger binding
Details in all cases: glycan notation: IUPAC condensed, linker removed
[1] = molecular target: Fuc(a1-2)Gal(b1-3)GalNAc(b1-3)Gal
Outline: (§1)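 From the Consortium for Functional Glycomics database, 3228 arrays were curated, keeping only those whose protein sequence was available. Binding is given as a within-array Z-score averaged across arrays sharing a protein sequence and across linkers. Negative Z-scores can be read as non-binding.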

[2] = molecular target: Fuc(a1-2)Gal(b1-4)Fuc(a1-3)]GlcNAc(b1-2)Man(a1-3)[Fuc(a1-2)Gal(b1-4)[Fuc(a1-3)]GlcNAc(b1-2)Man(a1-6)]Man(b1-4)GlcNAc(b1-4)GlcNAc
Outline: as §1

[3] = molecular target: Fuc(a1-2)[Gal(a1-3)]Gal(b1-4)GlcNAc(b1-3)GalNAc
Outline: as §1

[4] = molecular target: Fuc(a1-2)[GalNAc(a1-3)]Gal(b1-3)GalNAc(a1-3)[Fuc(a1-2)]Gal(b1-4)GlcNAc
Outline: as §1

[5] = molecular target: Fuc(a1-2)[GalNAc(a1-3)]Gal(b1-4)GlcNAc(b1-3)Gal(b1-4)GlcNAc(b1-3)Gal(b1-4)GlcNAc
Outline: as §1

[6] = molecular target: Fuc(a1-3)[Gal(b1-4)]GlcNAc(b1-2)Man
Outline: as §1

Gal(a1-3)Gal(b1-3)GlcNAc = molecular target: Gal(a1-3)Gal(b1-3)GlcNAc
Outline: as §1

[7] = molecular target: Gal(a1-3)Gal(b1-4)[Fuc(a1-3)]GlcNAc(b1-2)Man(a1-3)[Gal(a1-3)Gal(b1-4)[Fuc(a1-3)]GlcNAc(b1-2)Man(a1-6)]Man(b1-4)GlcNAc(b1-4)GlcNAc
Outline: as §1

[8] = molecular target: Gal(b1-3)GalNAc(a1-3)[Fuc(a1-2)]Gal(b1-4)GlcNAc
Outline: as §1

[9] = molecular target: Gal(b1-3)GlcNAc(b1-2)Man(a1-3)[Gal(b1-3)GlcNAc(b1-2)Man(a1-6)]Man(b1-4)GlcNAc(b1-4)[Fuc(a1-6)]GlcNAc
Outline: as §1

[10] = molecular target: Gal(b1-3)GlcNAc(b1-3)Gal(b1-4)Glc
Outline: as §1

[11] = molecular target: Gal(b1-3)GlcNAc(b1-3)Gal(b1-4)GlcNAc(b1-6)[Gal(b1-3)GlcNAc(b1-3)]Gal(b1-4)Glc
Outline: as §1

[12] = molecular target: Gal(b1-3)GlcNAc(b1-3)Gal(b1-4)[Fuc(a1-3)]GlcNAc(b1-6)[Gal(b1-3)GlcNAc(b1-3)]Gal(b1-4)Glc
Outline: as §1

[13] = molecular target: Gal(b1-3)[Fuc(a1-4)]GlcNAc(b1-2)Man
Outline: as §1

[14] = molecular target: Gal(b1-4)GlcNAc(b1-2)Man(a1-3)Man(b1-4)GlcNAc(b1-4)GlcNAc
Outline: as §1

[15] = molecular target: Gal(b1-4)GlcNAc(b1-2)Man(a1-3)[GlcNAc(b1-4)][Gal(b1-4)GlcNAc(b1-2)Man(a1-6)]Man(b1-4)GlcNAc(b1-4)GlcNAc
Outline: as §1

[16] = molecular target: Gal(b1-4)GlcNAc(b1-3)Gal(b1-4)GlcNAc(b1-3)Gal(b1-4)GlcNAc(b1-3)Gal(b1-4)GlcNAc(b1-2)Man(a1-3)[Gal(b1-4)GlcNAc(b1-3)Gal(b1-4)GlcNAc(b1-3)Gal(b1-4)GlcNAc(b1-3)Gal(b1-4)GlcNAc(b1-2)Man(a1-6)]Man(b1-4)GlcNAc(b1-4)GlcNAc
Outline: as §1

Gal3S(b1-4)Glc6S = molecular target: Gal3S(b1-4)Glc6S
Outline: as §1

[17] = molecular target: Gal3S(b1-4)[Fuc(a1-3)]Glc6S
Outline: as §1

Gal3S6S(b1-4)GlcNAc6S = molecular target: Gal3S6S(b1-4)GlcNAc6S
Outline: as §1

Gal6P(b1-4)GlcNAc = molecular target: Gal6P(b1-4)GlcNAc
Outline: as §1

Gal6S(b1-3)GlcNAc6S = molecular target: Gal6S(b1-3)GlcNAc6S
Outline: as §1

[18] = molecular target: GalNAc(b1-3)Gal(a1-4)Gal(b1-4)GlcNAc
Outline: as §1

GalNAc(b1-4)Gal(b1-4)Glc = molecular target: GalNAc(b1-4)Gal(b1-4)Glc
Outline: as §1

[19] = molecular target: GlcNAc(a1-4)Gal(b1-4)GalNAc
Outline: as §1

[20] = molecular target: GlcNAc(a1-4)Gal(b1-4)GlcNAc(b1-3)Gal(b1-4)GlcNAc
Outline: as §1

[21] = molecular target: Man(a1-2)Man(a1-2)Man(a1-6)[Man(a1-3)]Man
Outline: as §1

Neu5Ac(a2-3)Gal = molecular target: Neu5Ac(a2-3)Gal
Outline: as §1

[22] = molecular target: Neu5Ac(a2-3)Gal(b1-3)GlcNAc(b1-2)Man(a1-3)[Neu5Ac(a2-3)Gal(b1-3)GlcNAc(b1-2)Man(a1-6)]Man(b1-4)GlcNAc(b1-4)GlcNAc
Outline: as §1

[23] = molecular target: Neu5Ac(a2-3)Gal(b1-4)GlcNAc(b1-2)[Neu5Ac(a2-3)Gal(b1-4)GlcNAc(b1-4)]Man(a1-3)[GlcNAc(b1-4)][Neu5Ac(a2-3)Gal(b1-4)GlcNAc(b1-2)[Neu5Ac(a2-3)Gal(b1-4)GlcNAc(b1-6)]Man(a1-6)]Man(b1-4)GlcNAc(b1-4)GlcNAc
Outline: as §1

[24] = molecular target: Neu5Ac(a2-3)Gal(b1-4)[Fuc(a1-3)]GlcNAc(b1-3)GalNAc
Outline: as §1

[25] = molecular target: Neu5Ac(a2-3)Gal6S(b1-4)GlcNAc
Outline: as §1

[26] = molecular target: Neu5Ac(a2-3)[GalNAc(b1-4)]Gal(b1-4)Glc
Outline: as §1

[27] = molecular target: Neu5Ac(a2-6)Gal(b1-4)GlcNAc(b1-2)Man(a1-3)[GlcNAc(b1-2)Man(a1-6)]Man(b1-4)GlcNAc(b1-4)GlcNAc
Outline: as §1

[28] = molecular target: Neu5Ac(a2-6)Gal(b1-4)GlcNAc(b1-2)Man(a1-6)[Gal(b1-4)GlcNAc(b1-2)Man(a1-3)]Man(b1-4)GlcNAc(b1-4)GlcNAc
Outline: as §1

[29] = molecular target: Neu5Ac(a2-6)Gal(b1-4)GlcNAc(b1-3)Gal(b1-4)GlcNAc(b1-3)Gal(b1-4)GlcNAc(b1-2)Man(a1-3)[Neu5Ac(a2-6)Gal(b1-4)GlcNAc(b1-3)Gal(b1-4)GlcNAc(b1-3)Gal(b1-4)GlcNAc(b1-2)Man(a1-6)]GalNAc
Outline: as §1

[30] = molecular target: Neu5Ac(a2-6)Gal(b1-4)GlcNAc(b1-6)[Gal(b1-3)GlcNAc(b1-3)]Gal(b1-4)Glc
Outline: as §1

[31] = molecular target: Neu5Ac(b2-6)Gal(b1-4)GlcNAc
Outline: as §1

[32] = molecular target: Neu5Gc(a2-3)Gal(b1-3)GlcNAc
Outline: as §1

Neu5Gc(a2-3)Gal(b1-4)Glc = molecular target: Neu5Gc(a2-3)Gal(b1-4)Glc
Outline: as §1

[33] = molecular target: Neu5Gc(a2-8)Neu5Ac(a2-3)Gal(b1-4)GlcNAc
Outline: as §1

[34] = molecular target: Neu5Gc(a2-8)Neu5Gc(a2-3)Gal(b1-4)GlcNAc(b1-3)Gal(b1-4)GlcNAc
Outline: as §1

B1: Clec2 (Mus musculus), Q9JL99 (protein)
chain: MQDEDGYITLNIKPRKQALSSAEPASSWWRVMALVLLISSMGLVVGLVALGIMSVTQQKYLLAEKENLSATLQQLAKKFCQELIRQSEIKTKSTFEHKCSPCATKWRYHGDSCYGFFRRNLTWEESKQYCTEQNATLVKTASQSTLDYIAERITSVRWIGLSRQNSKKDWMWEDSSVLRKNGINLSGNTEENMNCAYLHNGKIHPASCKERHYLICERNAGMTRVDQLL
glycan array binding signal (z-score) [1]: 9.47
glycan array binding signal (z-score) [2]: 3.96
glycan array binding signal (z-score) [3]: -0.063
glycan array binding signal (z-score) [4]: -0.388
glycan array binding signal (z-score) [5]: -0.74
glycan array binding signal (z-score) [6]: 0.349
glycan array binding signal (z-score) (Gal(a1-3)Gal(b1-3)GlcNAc): 3
glycan array binding signal (z-score) [7]: 6.06
glycan array binding signal (z-score) [8]: -0.939
glycan array binding signal (z-score) [9]: -0.411
glycan array binding signal (z-score) [10]: 0.433
glycan array binding signal (z-score) [11]: -0.864
glycan array binding signal (z-score) [12]: -0.993
glycan array binding signal (z-score) [13]: 3.5
glycan array binding signal (z-score) [14]: -0.472
glycan array binding signal (z-score) [15]: -0.464
glycan array binding signal (z-score) [16]: -0.166
glycan array binding signal (z-score) (Gal3S(b1-4)Glc6S): 3.71
glycan array binding signal (z-score) [17]: 1.03
glycan array binding signal (z-score) (Gal3S6S(b1-4)GlcNAc6S): 4.08
glycan array binding signal (z-score) (Gal6P(b1-4)GlcNAc): 3.62
glycan array binding signal (z-score) (Gal6S(b1-3)GlcNAc6S): 3.2
glycan array binding signal (z-score) [18]: 0.28
glycan array binding signal (z-score) (GalNAc(b1-4)Gal(b1-4)Glc): 1.12
glycan array binding signal (z-score) [19]: -0.598
glycan array binding signal (z-score) [20]: -0.749
glycan array binding signal (z-score) [21]: -0.215
glycan array binding signal (z-score) (Neu5Ac(a2-3)Gal): 0.604
glycan array binding signal (z-score) [22]: 3.51
glycan array binding signal (z-score) [23]: -0.711
glycan array binding signal (z-score) [24]: 0.837
glycan array binding signal (z-score) [25]: 0.844
glycan array binding signal (z-score) [26]: -0.342
glycan array binding signal (z-score) [27]: -0.833
glycan array binding signal (z-score) [28]: -0.707
glycan array binding signal (z-score) [29]: 4.45
glycan array binding signal (z-score) [30]: -0.654
glycan array binding signal (z-score) [31]: 0.023
glycan array binding signal (z-score) [32]: -0.366
glycan array binding signal (z-score) (Neu5Gc(a2-3)Gal(b1-4)Glc): -0.112
glycan array binding signal (z-score) [33]: -0.442
glycan array binding signal (z-score) [34]: -0.34

From the supplement of paper PMC8728848
